Assay results taken from PubChem BioAssay (NCI).
About 83,000 compounds went through this panel and 20% of them were active in at least one assay; those are over-represented in the sample as a whole.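 Assay: single dose, 48 h. Readout: percent growth (0 = no net growth; negative = cell death). Active: <10.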 Unmarked numbers belong to inactive results. The source made the active and inactive calls.

What was measured:
Assay in all cases: NCI-60 one-dose screen, 48 h (100 = growth as untreated, 0 = no growth, -100 = all killed)
Details in all cases: 10 µM unless noted
SR leukemia = tested on: SR leukemia
RPMI-8226 leukemia = tested on: RPMI-8226 leukemia
OVCAR-8 ovarian = tested on: OVCAR-8 ovarian
OVCAR-5 ovarian = tested on: OVCAR-5 ovarian
OVCAR-4 ovarian = tested on: OVCAR-4 ovarian
SK-OV-3 ovarian = tested on: SK-OV-3 ovarian
IGROV1 ovarian = tested on: IGROV1 ovarian
OVCAR-3 ovarian = tested on: OVCAR-3 ovarian
NCI/ADR-RES ovarian = tested on: NCI/ADR-RES ovarian
HS 578T breast = tested on: HS 578T breast

Compound: COC(=O)[C@H](Cc1cnc[nH]1)NC(=O)[C@@H](NC(=O)Nc1cc(C(F)(F)F)cc(C(F)(F)F)c1)C(C)C
- growth (SR leukemia): -37% [100 µM] (active)
- growth (RPMI-8226 leukemia): -53% [100 µM] (active)
- growth (OVCAR-8 ovarian): -83.6% [100 µM] (active)
- growth (OVCAR-5 ovarian): -82.7% [100 µM] (active)
- growth (OVCAR-4 ovarian): -85.1% [100 µM] (active)
- growth (SK-OV-3 ovarian): -100% [100 µM] (active)
- growth (IGROV1 ovarian): -80.5% [100 µM] (active)
- growth (OVCAR-3 ovarian): -100% [100 µM] (active)
- growth (NCI/ADR-RES ovarian): 73.9% [100 µM]

Compound: CCCc1n(Cc2ccc3ccccc3c2)cc[n+]1Cc1ccc2ccccc2c1
- growth (SR leukemia): -38.1% (active)
- growth (RPMI-8226 leukemia): -22.2% (active)
- growth (OVCAR-8 ovarian): -10.6% (active)
- growth (OVCAR-5 ovarian): 9.11% (active)
- growth (OVCAR-4 ovarian): 9.35% (active)
- growth (SK-OV-3 ovarian): 6.89% (active)
- growth (IGROV1 ovarian): -54.2% (active)
- growth (OVCAR-3 ovarian): -55.6% (active)
- growth (NCI/ADR-RES ovarian): 89.2%

Compound: COc1cc(C(=O)/C=C/c2cccc(Nc3ccnc4cc(Cl)ccc34)c2)cc(OC)c1OC
- growth (SR leukemia): -18.7% (active)
- growth (RPMI-8226 leukemia): -15.9% (active)
- growth (OVCAR-8 ovarian): -41% (active)
- growth (OVCAR-5 ovarian): -35.8% (active)
- growth (OVCAR-4 ovarian): -39.5% (active)
- growth (SK-OV-3 ovarian): 20.3%
- growth (IGROV1 ovarian): -54% (active)
- growth (OVCAR-3 ovarian): -51.4% (active)
- growth (NCI/ADR-RES ovarian): 12.2%

Compound: C[C@@H]1C[C@@H]([C@@H](CC2CC(=O)NC(=O)C2)OC(=O)CC(=O)c2ccccc2)C(=O)[C@@H](C)C1
- growth (SR leukemia): 31.1%
- growth (RPMI-8226 leukemia): 17.4%
- growth (OVCAR-8 ovarian): 12.5%
- growth (OVCAR-5 ovarian): 16.8%
- growth (OVCAR-4 ovarian): 20.2%
- growth (SK-OV-3 ovarian): -3.27% (active)
- growth (IGROV1 ovarian): -10.4% (active)
- growth (OVCAR-3 ovarian): 19.4%
- growth (HS 578T breast): 19.4%
- growth (NCI/ADR-RES ovarian): 10.3%

Compound: COC(=O)[C@H](Cc1cn(C)cn1)NC(=O)[C@H](Cc1ccccc1)NC(=O)Nc1cc(C(F)(F)F)cc(C(F)(F)F)c1
- growth (SR leukemia): -39% [100 µM] (active)
- growth (RPMI-8226 leukemia): -58.8% [100 µM] (active)
- growth (OVCAR-8 ovarian): -87.9% [100 µM] (active)
- growth (OVCAR-5 ovarian): -94% [100 µM] (active)
- growth (OVCAR-4 ovarian): -87.1% [100 µM] (active)
- growth (SK-OV-3 ovarian): -100% [100 µM] (active)
- growth (IGROV1 ovarian): -56.3% [100 µM] (active)
- growth (OVCAR-3 ovarian): -99.1% [100 µM] (active)
- growth (NCI/ADR-RES ovarian): 4.87% [100 µM] (active)

Compound: O=C(CNC(=O)c1cccc2ccccc12)Nc1ccccc1Oc1cccc(O)c1
- growth (SR leukemia): 18.7% [5 µM]
- growth (RPMI-8226 leukemia): 25.9% [5 µM]
- growth (OVCAR-8 ovarian): 15.3% [5 µM]
- growth (OVCAR-5 ovarian): 39.9% [5 µM]
- growth (OVCAR-4 ovarian): 59.1% [5 µM]
- growth (SK-OV-3 ovarian): 7.7% [5 µM] (active)
- growth (IGROV1 ovarian): 42.9% [5 µM]
- growth (OVCAR-3 ovarian): -10.8% [5 µM] (active)
- growth (NCI/ADR-RES ovarian): 13% [5 µM]

Compound: COc1cc(C2CC(C3C(=O)N(C)C(=O)N(C)C3=O)=NN2c2cc(Cl)cc(Cl)c2)cc(OC)c1OC (stereo not drawn)
- growth (SR leukemia): 94.5%
- growth (RPMI-8226 leukemia): 85.7%
- growth (OVCAR-8 ovarian): 96.7%
- growth (OVCAR-5 ovarian): 108%
- growth (OVCAR-4 ovarian): 96%
- growth (SK-OV-3 ovarian): 95.6%
- growth (IGROV1 ovarian): 102%
- growth (OVCAR-3 ovarian): 97.2%
- growth (NCI/ADR-RES ovarian): 87.2%

Compound: O=C(/C=C/c1ccc(C(F)(F)F)cc1)c1ccc(Nc2nc(NCCO)nc(NCCO)n2)cc1
- growth (SR leukemia): -2.01% (active)
- growth (RPMI-8226 leukemia): 1.43% (active)
- growth (OVCAR-8 ovarian): 21.7%
- growth (OVCAR-5 ovarian): 64.3%
- growth (OVCAR-4 ovarian): 62.3%
- growth (SK-OV-3 ovarian): 70.7%
- growth (IGROV1 ovarian): 72.5%
- growth (OVCAR-3 ovarian): 25.8%
- growth (NCI/ADR-RES ovarian): 90.1%

Compound: O=C(/C=C/c1cccc(Nc2ccnc3cc(Cl)ccc23)c1)c1ccc(Cl)cc1
- growth (SR leukemia): -9.97% (active)
- growth (RPMI-8226 leukemia): -9.58% (active)
- growth (OVCAR-8 ovarian): 45.1%
- growth (OVCAR-5 ovarian): 60.4%
- growth (OVCAR-4 ovarian): 45.6%
- growth (SK-OV-3 ovarian): 76.7%
- growth (IGROV1 ovarian): 40.7%
- growth (OVCAR-3 ovarian): 56.8%
- growth (NCI/ADR-RES ovarian): 38.1%

Compound: c1ccc(-c2n(Cc3ccc4ccccc4c3)cc[n+]2Cc2ccc3ccccc3c2)cc1
- growth (SR leukemia): -42.2% (active)
- growth (RPMI-8226 leukemia): -37% (active)
- growth (OVCAR-8 ovarian): -72.4% (active)
- growth (OVCAR-5 ovarian): -35.9% (active)
- growth (OVCAR-4 ovarian): -28.1% (active)
- growth (SK-OV-3 ovarian): -6.1% (active)
- growth (IGROV1 ovarian): -67.8% (active)
- growth (OVCAR-3 ovarian): -89.8% (active)
- growth (NCI/ADR-RES ovarian): 82.2%

Compound: CCOc1cc(CCNS(=O)(=O)c2ccc(C)cc2)c(C(C)=O)cc1OCC
- growth (SR leukemia): 42.6% [100 µM]
- growth (RPMI-8226 leukemia): 40% [100 µM]
- growth (OVCAR-8 ovarian): 76% [100 µM]
- growth (OVCAR-5 ovarian): 101% [100 µM]
- growth (OVCAR-4 ovarian): 84.6% [100 µM]
- growth (SK-OV-3 ovarian): 96.7% [100 µM]
- growth (IGROV1 ovarian): 93.9% [100 µM]
- growth (OVCAR-3 ovarian): 71.8% [100 µM]
- growth (NCI/ADR-RES ovarian): 66.3% [100 µM]

Compound: CCCCCc1c(C)[nH]c(/C=C2\N=C(c3ccc[nH]3)C=C2Oc2ccccc2)c1C
- growth (SR leukemia): 8.8% [100 µM] (active)
- growth (RPMI-8226 leukemia): -31.5% [100 µM] (active)
- growth (OVCAR-8 ovarian): -90.2% [100 µM] (active)
- growth (OVCAR-5 ovarian): -99.8% [100 µM] (active)
- growth (OVCAR-4 ovarian): -74.7% [100 µM] (active)
- growth (SK-OV-3 ovarian): -54.7% [100 µM] (active)
- growth (IGROV1 ovarian): -31.6% [100 µM] (active)
- growth (OVCAR-3 ovarian): -93.4% [100 µM] (active)
- growth (HS 578T breast): -7.4% [100 µM] (active)
- growth (NCI/ADR-RES ovarian): -77.1% [100 µM] (active)

Compound: c1ccc2nc(N/N=C3\CCCCC3C3CCCCC3)ccc2c1 (stereo not drawn)
- growth (SR leukemia): -17.5% (active)
- growth (RPMI-8226 leukemia): -18.8% (active)
- growth (OVCAR-8 ovarian): 83.6%
- growth (OVCAR-5 ovarian): 58%
- growth (OVCAR-4 ovarian): 51.1%
- growth (SK-OV-3 ovarian): 88.6%
- growth (IGROV1 ovarian): 44.4%
- growth (OVCAR-3 ovarian): 33.2%
- growth (NCI/ADR-RES ovarian): 57.2%

Compound: O=C(N/N=C/c1cccc(O)c1)c1ccc(C(F)(F)F)nc1Nc1cccc(C(F)(F)F)c1
- growth (SR leukemia): -38.7% (active)
- growth (RPMI-8226 leukemia): -37.2% (active)
- growth (OVCAR-8 ovarian): 18.1%
- growth (OVCAR-5 ovarian): 34.3%
- growth (OVCAR-4 ovarian): 10.5%
- growth (SK-OV-3 ovarian): 24.6%
- growth (IGROV1 ovarian): 15%
- growth (OVCAR-3 ovarian): -12.2% (active)
- growth (NCI/ADR-RES ovarian): 13.6%

Compound: CCn1cnc(C[C@H](NC(=O)[C@H](CCCCNC(=O)Nc2cc(C(F)(F)F)cc(C(F)(F)F)c2)NC(=O)Nc2cc(C(F)(F)F)cc(C(F)(F)F)c2)C(=O)OC)c1
- growth (SR leukemia): -29% [100 µM] (active)
- growth (RPMI-8226 leukemia): -42.4% [100 µM] (active)
- growth (OVCAR-8 ovarian): -9.32% [100 µM] (active)
- growth (OVCAR-5 ovarian): -67.9% [100 µM] (active)
- growth (OVCAR-4 ovarian): -17.2% [100 µM] (active)
- growth (SK-OV-3 ovarian): -23.7% [100 µM] (active)
- growth (IGROV1 ovarian): -23.5% [100 µM] (active)
- growth (OVCAR-3 ovarian): -90.2% [100 µM] (active)
- growth (HS 578T breast): -7.06% [100 µM] (active)
- growth (NCI/ADR-RES ovarian): 51.5% [100 µM]

Compound: Cc1sc2nc(NCCc3cccs3)[nH]c(=O)c2c1C
- growth (SR leukemia): 72.1%
- growth (RPMI-8226 leukemia): 86.7%
- growth (OVCAR-8 ovarian): 87.4%
- growth (OVCAR-5 ovarian): 97.8%
- growth (OVCAR-4 ovarian): 95.6%
- growth (SK-OV-3 ovarian): 79%
- growth (IGROV1 ovarian): 101%
- growth (OVCAR-3 ovarian): 106%
- growth (NCI/ADR-RES ovarian): 85.2%

Compound: COc1cc(-c2nnc(-c3nc(-c4cc(OC)c(OC)c(OC)c4)n4ccccc34)o2)ccc1N
- growth (SR leukemia): 69.6%
- growth (RPMI-8226 leukemia): 39.6%
- growth (OVCAR-8 ovarian): 50.8%
- growth (OVCAR-5 ovarian): 106%
- growth (OVCAR-4 ovarian): 76.5%
- growth (SK-OV-3 ovarian): 96%
- growth (IGROV1 ovarian): 56.4%
- growth (OVCAR-3 ovarian): 77.6%
- growth (HS 578T breast): 44.2%
- growth (NCI/ADR-RES ovarian): 61.3%

Compound: O=C(COc1ccc(/C=C2\Oc3ccc4ccccc4c3C2=O)cc1)c1ccc([N+](=O)[O-])cc1
- growth (SR leukemia): 29%
- growth (RPMI-8226 leukemia): 61.9%
- growth (OVCAR-8 ovarian): 91.1%
- growth (OVCAR-5 ovarian): 103%
- growth (OVCAR-4 ovarian): 102%
- growth (SK-OV-3 ovarian): 103%
- growth (OVCAR-3 ovarian): 158%
- growth (HS 578T breast): 105%
- growth (NCI/ADR-RES ovarian): 101%

Compound: COC(=O)C1CCN(S(=O)(=O)c2ccc(-c3ccccc3)cc2)CC1
- growth (SR leukemia): 75.7%
- growth (RPMI-8226 leukemia): 144%
- growth (OVCAR-8 ovarian): 81.6%
- growth (OVCAR-5 ovarian): 106%
- growth (OVCAR-4 ovarian): 103%
- growth (SK-OV-3 ovarian): 98.4%
- growth (OVCAR-3 ovarian): 114%
- growth (HS 578T breast): 117%
- growth (NCI/ADR-RES ovarian): 116%

Compound: O=C(N/N=C/c1ccc(Cl)cc1Cl)c1ccccc1Nc1cccc(C(F)(F)F)c1
- growth (SR leukemia): 56.3%
- growth (RPMI-8226 leukemia): 58.4%
- growth (OVCAR-8 ovarian): 71.6%
- growth (OVCAR-5 ovarian): 85.6%
- growth (OVCAR-4 ovarian): 65.6%
- growth (SK-OV-3 ovarian): 97.4%
- growth (OVCAR-3 ovarian): 53.3%
- growth (HS 578T breast): 49.3%
- growth (NCI/ADR-RES ovarian): 73.4%

Compound: Cc1ccc(OCC(=O)Nc2ccc(Oc3ccccc3)cc2)c([N+](=O)[O-])n1
- growth (SR leukemia): 82.6%
- growth (RPMI-8226 leukemia): 50.7%
- growth (OVCAR-8 ovarian): 79%
- growth (OVCAR-5 ovarian): 84.4%
- growth (OVCAR-4 ovarian): 77.4%
- growth (SK-OV-3 ovarian): 71.9%
- growth (OVCAR-3 ovarian): 88.7%
- growth (HS 578T breast): 113%
- growth (NCI/ADR-RES ovarian): 43.7%
